# Results filed as inconclusive are left out. More than one record can exist for a structure, and the calls need not agree. The source made the active and inactive calls. Rule for the calls: active = hit-call score of the fitted dose curve at least 0.9, where 1 is the maximum; inconclusive = response in the unintended direction; inactive = score below 0.9.
# Assay: ATG_M_19_TRANS: Attagene TRANS-FACTORIAL HepG2 Assay for M19 Transcription Factor (Internal Marker) (AID 2282974)
# Details: HepG2 Attagene TRANS-FACTORIAL M19 internal marker reporter
# Summary of the method: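 Reporter mRNA induction was measured in transfected HepG2 cells 24 h after dosing. Endpoint fitted upward relative to DMSO and serves as a background control within the multiplexed TRANS panel.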
row,SMILES,outcome
1,CCC(O)=C1C(=O)CC(C(=O)O)CC1=O (stereo not drawn),inactive
2,COC(=O)c1cccc(C)c1S(=O)(=O)NC(=O)Nc1nc(OCC(F)(F)F)nc(N(C)C)n1,inactive
3,N[C@@H](Cc1cc(I)c(Oc2ccc(O)c(I)c2)c(I)c1)C(=O)O,inactive
4,S=C([S-])NCCNC(=S)[S-].[Mn+2],inactive
5,CCN(Cc1c(F)cccc1Cl)c1c([N+](=O)[O-])cc(C(F)(F)F)cc1[N+](=O)[O-],inactive
6,CC(=O)[C@H]1CC[C@H]2[C@@H]3CCC4=CC(=O)CC[C@]4(C)[C@H]3CC[C@]12C,inactive
7,S=C(S)NCCNC(=S)S.[Mn+2].[S-]C([S-])=NCCN=C([S-])[S-].[Zn+2],inactive
8,c1ccc2[nH]c(-c3cscn3)nc2c1,inactive
9,CN(C)C(=O)Nc1ccc(Cl)c(Cl)c1,inactive
10,COC(=O)c1ccccc1C(=O)O,inactive
11,CC1(C)C(C=C(Cl)Cl)C1C(=O)OCc1cccc(Oc2ccccc2)c1 (stereo not drawn),inactive
12,C[C@]12CC[C@@H]3c4ccc(O)cc4C[C@@H](CCCCCCCCCS(=O)CCCC(F)(F)C(F)(F)F)[C@H]3[C@@H]1CC[C@@H]2O (stereo partly drawn),inactive
13,CCC(C)OC(=O)N1CCCCC1CCO (stereo not drawn),inactive
14,COCCO,inactive
15,O=C(c1ccccc1)C1CCCCC1,inactive
16,COc1c(Cl)ccc(Cl)c1C(=O)O,inactive
17,O=C(c1ccc(O)cc1O)c1ccc(O)cc1O,inactive
18,CCOC(=O)c1ccc(O)cc1,inactive
19,O=C(O)C1(C(=O)Nc2ccc(Cl)cc2Cl)CC1,inactive
20,CC(C)(c1ccc(O)cc1)c1ccc(O)cc1,inactive
21,CCOC(=O)C(C)Oc1ccc(Oc2cnc3cc(Cl)ccc3n2)cc1 (stereo not drawn),inactive
22,CC(=O)S[C@@H]1CC2=CC(=O)CC[C@]2(C)[C@H]2CC[C@@]3(C)[C@@H](CC[C@@]34CCC(=O)O4)[C@H]12,inactive
23,CC(C)CCCCCCc1ccc(O)cc1,inactive
24,CCOC(=O)NCCOc1ccc(Oc2ccccc2)cc1,inactive

# Assay: ATG_Hpa5_TRANS: Attagene TRANS-FACTORIAL HepG2 Assay for human GAL4-Hpa5 Hepatocyte Transcription Factor Basal Promoter (AID 2282975);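 note: hits are increases in reporter mRNA over DMSO baseline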
# Details: HepG2 Attagene GAL4-Hpa5 transcription reporter
# Summary of the method: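 Gain-of-signal versus DMSO is fitted for reporter mRNA quantified by RT-PCR and capillary electrophoresis after 24 h exposure. This endpoint is an internal background marker in transiently transfected HepG2 cells carrying GAL4-UAS reporter units.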
row,SMILES,outcome
1,COC(=O)c1cccc(C)c1S(=O)(=O)NC(=O)Nc1nc(OCC(F)(F)F)nc(N(C)C)n1,inactive
2,S=C([S-])NCCNC(=S)[S-].[Mn+2],inactive
3,CCN(Cc1c(F)cccc1Cl)c1c([N+](=O)[O-])cc(C(F)(F)F)cc1[N+](=O)[O-],inactive
4,S=C(S)NCCNC(=S)S.[Mn+2].[S-]C([S-])=NCCN=C([S-])[S-].[Zn+2],inactive
5,CN(C)C(=O)Nc1ccc(Cl)c(Cl)c1,inactive
6,CCCN(CCC)c1c([N+](=O)[O-])cc(C(F)(F)F)c(N)c1[N+](=O)[O-],inactive
7,COCCO,inactive
8,c1ccc(Nc2ccccc2)cc1,inactive
9,N#CSCSc1nc2ccccc2s1,inactive
10,CCOC(=O)NCCOc1ccc(Oc2ccccc2)cc1,inactive
11,CCNc1nc(N)nc(Cl)n1,inactive

# Assay: ATG_GAL4_TRANS: Attagene TRANS-FACTORIAL HepG2 Assay for GAL4 (Internal Marker) (AID 2282976)
# Details: HepG2 Attagene TRANS GAL4 internal marker reporter
# Summary of the method: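 RT-PCR/capillary electrophoresis readout of reporter mRNA. HepG2, transient MRTU transfection (GAL4-UAS reporters), 24 h compound exposure. Background-control endpoint, positive direction vs DMSO baseline.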
SMILES,outcome,AC50
N[C@@H](Cc1cc(I)c(Oc2ccc(O)c(I)c2)c(I)c1)C(=O)O,inactive,–
CCN(Cc1c(F)cccc1Cl)c1c([N+](=O)[O-])cc(C(F)(F)F)cc1[N+](=O)[O-],inactive,–
CC(=O)[C@H]1CC[C@H]2[C@@H]3CCC4=CC(=O)CC[C@]4(C)[C@H]3CC[C@]12C,inactive,158 µM (active)
c1ccc2[nH]c(-c3cscn3)nc2c1,inactive,–
CC1(C)C(C=C(Cl)Cl)C1C(=O)OCc1cccc(Oc2ccccc2)c1 (stereo not drawn),inactive,–
C[C@]12CC[C@@H]3c4ccc(O)cc4C[C@@H](CCCCCCCCCS(=O)CCCC(F)(F)C(F)(F)F)[C@H]3[C@@H]1CC[C@@H]2O (stereo partly drawn),inactive,–
COCCO,inactive,–
O=C(c1ccccc1)C1CCCCC1,inactive,–
CCOC(=O)c1ccc(O)cc1,inactive,–
CC(C)(c1ccc(O)cc1)c1ccc(O)cc1,inactive,–
CC(=O)S[C@@H]1CC2=CC(=O)CC[C@]2(C)[C@H]2CC[C@@]3(C)[C@@H](CC[C@@]34CCC(=O)O4)[C@H]12,inactive,–
CC(C)CCCCCCc1ccc(O)cc1,inactive,–

# — PubChem BioAssay (EPA / NIEHS)
